Screen size: about 4,400 compounds; about 3,700 (84%) were called active. So high a share suggests a set chosen from earlier hits. A selection follows. Unmarked numbers belong to inactive results.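 Rule for the calls: active = inhibition above about 39% in either of two replicate wells at 20 µM (limit read from the data); inactive = the rest.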

This assay in a line: tim23-1 mutant yeast growth inhibitors, confirmation, luminescence, single concentration (AID 463218).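 Note: temperature-sensitive tim23-1 mutant grown at 25 °C; 0% = DMSO wells with yeast and 100% = medium wells without yeast.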 The conditions noted are these: S. cerevisiae tim23-1 growth, BacTiter-Glo luminescence, 24 h; at 20 µM; stronger effect = higher value.
For orientation: inhibition means the drop in the measured response relative to a control, in per cent. As to `Cn1c(=O)c(C(=O)Nc2ncccn2)c(O)c2ccccc21`, the inhibition is 53.4% (active).

Consider `CCOc1ccccc1/C=c1\sc2nc(-c3ccco3)nn2c1=O`, for which the inhibition is 56.6% (active). Take `Oc1c(Cl)cc(Cl)c(Cl)c1Cc1c(O)c(Cl)cc(Cl)c1Cl`: the inhibition was 95.3% (active). Consider `O=C(Nc1cccc(F)c1)NC1CCCCCCC1`, for which the inhibition was 39.9% (active).

As for `O=C1c2cccc3c([N+](=O)[O-])ccc(c23)C(=O)N1CC1CCCO1` (stereo not given), the inhibition is 86.2% (active).

In the case of `O=Cc1cn(-c2ccccc2)nc1-c1ccccn1`, the inhibition is 57.2% (active). For `CCC(=O)Nc1nc(C)c(C(=O)Nc2cccc(Cl)c2)s1` the value was 75.2% (active). Consider `COc1ccc(/C=C(\C#N)C(=O)ONC2=NCCCCC2)cc1`, for which the inhibition is 81.6% (active). For `CCOc1ccc(C(c2c(C)[nH][nH]c2=O)c2c(C)[nH][nH]c2=O)cc1OCC` the value was 41.6% (active). Regarding `Cc1cccc(/C(N)=N/OC(=O)c2ccccc2Cl)c1`, the inhibition was 75.3% (active). For `COc1cccc(-c2sc3ccc(OC)cc3c2-c2ccc(OCCN3CCCCC3)cc2)c1` the value was 23.4%. Consider `CC(C)Cn1c(N)c(C(=O)NCc2cccs2)c2nc3ccccc3nc21`, for which the inhibition is 46.1% (active).

`Cc1ccc(C2CC(=O)NC(SCC(=O)OCc3ccccc3)=C2C#N)o1` (stereo not given): the inhibition was 53.8% (active). `N/C(=N\OC(=O)CCc1ccccc1)c1ccc(Cl)cc1`: the inhibition was 67.7% (active). With `Cc1onc(NC(=O)c2ccc([N+](=O)[O-])o2)c1Br`, the inhibition is 50.6% (active). `FC(F)(F)c1cccc(Nc2ncnc3ccccc23)c1`: the inhibition was 29%. For `CCCCC(CC)CNC(=O)C(=O)C1C(=O)Nc2ccccc21` (stereo not given) the value was 41.6% (active); for `Cc1cccc(C)c1NC(=O)C(Cl)C(=O)c1ccccc1` (stereo not given), 68.8% (active). Turning to `Cc1ccccc1OCC(=O)Nc1ccc(N2CCN(C(=O)C(C)C)CC2)c(Cl)c1`, the inhibition was 76.3% (active). With `O=C(Cc1c(F)cccc1Cl)Nc1ncc([N+](=O)[O-])s1`, the inhibition is 71.3% (active). Regarding `N/C(=N\OC(=O)Nc1ccc(Cl)c(Cl)c1)c1ncc(C(F)(F)F)cc1Cl`, the inhibition is 71.8% (active). Regarding `COc1ccc(S(=O)(=O)N2CCN(C(C)C(=O)Nc3ccc(C(C)C)cc3)CC2)cc1` (stereo not given), the inhibition is 51.4% (active).

In the case of `O=C(CNC(=O)OCc1ccccc1)Oc1cc2oc(=O)cc(-c3ccccc3)c2cc1Cl`, the inhibition was 31.1%.

For `COc1ccc(C(C[N+](=O)[O-])n2nc(C)cc2C)cc1` (stereo not given), the inhibition was 62% (active).

Consider `Cc1cc(Nc2ccc(Br)cc2)nc2ccccc12`, for which the inhibition was 68.2% (active). Consider `Cc1cc(N)n2nc(-c3ccc(C(C)(C)C)cc3)cc2n1`, for which the inhibition was 72.7% (active). As for `Cc1ccc(-c2ccc(/C=N/NC(=O)CN3CCOCC3)o2)cc1[N+](=O)[O-]`, the inhibition is 76.8% (active).

For the compound `CC(=O)N1N=C(c2ccncc2)OC1(Cc1ccccc1)Cc1ccccc1`, the inhibition was 49.8% (active).

In the case of `Cc1ccoc1C(=O)Nc1cccc(Oc2ccccc2)c1`, the inhibition is 75.2% (active).

Take `O=[N+]([O-])c1ccc(C=Nc2ccc(Cl)cc2Cl)s1`: the inhibition is 77.5% (active). With `COc1ccc2c(c1)C(=C(C#N)C#N)C(=O)N2CCc1ccccc1`, the inhibition was -89.4%. `COCCNC(=O)/C(C#N)=C/c1cccc(OCc2ccccc2)c1`: the inhibition was 67% (active).

In the case of `CC1(C)C2CCC1(C)C(OC(=O)c1ccc(O)cc1)C2` (stereo not given), the inhibition was 58% (active).

For `O=C(Nc1ccccc1)c1nnsc1S(=O)(=O)c1ccc(Cl)cc1`, the inhibition was 93% (active).

Consider `O=C1CSC(=S)N1c1ccc(Cl)c(Cl)c1`, for which the inhibition is 76% (active). For the compound `COc1ccc(-c2cc(C3CCN(c4ncccc4[N+](=O)[O-])CC3)[nH]n2)cc1`, the inhibition is 46% (active). Turning to `O=C(Oc1c(-c2ccco2)oc2ccccc2c1=O)c1cccnc1`, the inhibition is 67.5% (active). For `c1ccc2cc(CCCc3cc4ccccc4cn3)ncc2c1` the value was 40.3% (active); for `O=C1Nc2ccccc2/C1=C/c1ccnc2ccccc12`, 56.8% (active); for `Cc1ccccc1C1=N/C(=C/c2cccnc2)C(=O)O1`, 57% (active). Regarding `COc1cc(SC)ccc1C(=O)Nc1nc(C)cs1`, the inhibition is 57.5% (active). Turning to `CCc1ccc2oc(-c3ccc(N)cc3)nc2c1`, the inhibition is 58.8% (active).

Turning to `Cc1ccc(Oc2cnn(-c3ccccc3)c(=O)c2Br)cc1`, the inhibition was 39.4% (active). For `COc1ccc(/C=C2/C(=O)N(c3ccccc3)N=C2C)c(OC)c1` the value was 49.5% (active); for `COc1ccc(C(=O)Nc2ccccc2C(=O)N/N=C/c2ccccc2OC)cc1`, 72% (active).

For `Cc1cc(C)c(S(=O)(=O)c2ccccc2)c(OC(=O)c2c(F)cccc2Cl)n1`, the inhibition is 61.8% (active). Regarding `CCc1ccc2c(c1)C1(NN=C(c3ccccc3)S1)C(=O)N2` (stereo not given), the inhibition was 53.2% (active). The same measure for `COc1ccc(Nc2nc(N)nc(CSC(=S)N3CCC(C)CC3)n2)cc1`: 49.7% (active); for `O=C(NC(=S)Nc1cccc2c(O)cccc12)c1cccc(Br)c1`: 23.2%. For the compound `N/C(=N\OC(=O)CC1CCCCC1)c1ccccc1`, the inhibition is 53.1% (active).

For the compound `CCSC1=C(C#N)C(=O)n2c1cc1c2CCCC1`, the inhibition was 56.1% (active). For the compound `CC1CCCC(C)N1C(=O)CN1CCN(c2nc(-c3ccc(F)cc3)cs2)CC1` (stereo not given), the inhibition is 54.5% (active). As to `Cc1cccc(C)c1N1C(=O)CN(Cc2ccccc2)C1=S`, the inhibition was 44.8% (active).

In the case of `Cc1ccc(Oc2nc(-c3ccccn3)nc3ccccc23)cc1`, the inhibition is 46.1% (active). The same measure for `Cc1ccc(Nc2nc(-c3ccc(O)cc3O)cs2)nc1`: 70.4% (active).

Consider `Cc1ccc(N=Cc2c(O)cc(C)oc2=O)c(C)c1`, for which the inhibition was 12.4%. As for `Oc1ccc(Br)cc1/C=N/Nc1ccccn1`, the inhibition is 65.5% (active). With `O=c1ccc2c(-c3ccccc3S(=O)(=O)O)c3ccc(O)c(O)c3oc-2c1O`, the inhibition was 43.4% (active). As to `O=C(NC(Nc1nc2ccc([N+](=O)[O-])cc2s1)(C(F)(F)F)C(F)(F)F)c1ccccc1`, the inhibition is 87.3% (active). The same measure for `COc1cc(NC(=O)c2cccs2)ccc1NC(=O)c1ccccc1Cl`: 42.2% (active); for `O=C1c2ccccc2S(=O)(=O)N1CC(O)Cn1c2ccccc2c2ccccc21` (stereo not given): 90.8% (active). Regarding `Cc1nn(Cc2ccc(Cl)c(Cl)c2)c(C)c1NC(=O)c1cc(C2CC2)on1`, the inhibition is 59.7% (active).

With `COC(C/C=C/C(=O)[C@@H](C)OCc1ccccc1)OC`, the inhibition was 55.2% (active).

For the compound `CCC1=NN(C(=O)Cc2ccc([N+](=O)[O-])cc2)C(O)(c2ccc(Br)cc2)C1` (stereo not given), the inhibition was 45.7% (active). For `Cc1cccc(NC(=O)c2nc(S(=O)(=O)Cc3ccccc3)ncc2Cl)c1`, the inhibition was -88.7%. As to `N/C(Cc1ccc([N+](=O)[O-])cc1)=N\OC(=O)C1CCCCC1`, the inhibition was 64.3% (active).

Consider `O=c1nc2s/c(=C\c3ccco3)c(=O)n2nc1Cc1ccccc1`, for which the inhibition is -20.4%. On to `Cc1oc2c(c1C(=O)N1CCOCC1)C(=O)c1ccccc1C2=O`, for which the inhibition is 59.5% (active). Turning to `Cc1nn(CC(=O)Nc2nc3ccccc3s2)c(C)c1[N+](=O)[O-]`, the inhibition is 54% (active). Turning to `COC(=O)c1c(NC(=O)CSc2nncs2)sc2c1CCCCC2`, the inhibition was 46.1% (active). Consider `COc1cc(/C=C(\C#N)c2nc3ccccc3[nH]2)ccc1O`, for which the inhibition was 54.2% (active). For `CCCc1c(C(=O)Nc2ccc(F)cc2)cnn1-c1ccccc1` the value was 30.4%; for `Oc1ccc2ccccc2c1C=Nc1ccccc1`, 65.5% (active). On to `Cc1ccc(C(=O)COc2cccc(NC(=O)c3ccco3)c2)cc1`, for which the inhibition was 52.7% (active). `COc1ccc2nc(NC(=O)NC3CCCCC3)sc2c1`: the inhibition was 53.1% (active). With `COc1cc([N+](=O)[O-])ccc1NC(=O)COC(=O)CCOc1ccc(C)cc1`, the inhibition was 64.7% (active). The same measure for `CC1CCC2CCCCC2N1C(=O)c1cc([N+](=O)[O-])cc([N+](=O)[O-])c1` (stereo not given): 42.8% (active); for `O=c1oc(-c2ccccc2NS(=O)(=O)c2ccc(Cl)cc2)nc2ccccc12`: 56% (active). With `CC(=NCc1ccc2c(c1)OCO2)C1=C(O)c2ccccc2C1=O`, the inhibition is 67.6% (active). As for `O=C(N[C@H]1C/C=C\C(c2cccc(F)c2)N(Cc2ccccc2)C(=O)C1)OCC1c2ccccc2-c2ccccc21` (stereo not given in full), the inhibition is 40% (active).

Turning to `CC1CC2=C(CC1/C=N/NC(N)=S)C(C)(C)CCC2` (stereo not given), the inhibition was 43.6% (active). Regarding `O=C(CSc1cccc2cccnc12)N/N=C/c1cccnc1`, the inhibition was 62% (active). On to `CC(C)(C)c1ccc(Oc2ccc(N)cc2)cc1`, for which the inhibition is 51.7% (active). `CCOC(=O)C1=C(C)N=c2s/c(=C\C(=O)OC)c(=O)n2C1c1ccc(OC)cc1` (stereo not given): the inhibition was 55.2% (active). For `O=C(Nc1ccccc1)c1ccc2c(c1)OCCCO2`, the inhibition was 31.9%. Turning to `Oc1ccccc1-c1cc(-c2ccc(Cl)cc2)n[nH]1`, the inhibition was -21.6%. For `C/C(=N\NC(=S)NCc1ccccc1)c1ccc(Cl)cc1`, the inhibition is 36.7%. For `O=C1NC(Nc2nc3ccccc3s2)(C(F)(F)F)C(=O)N1C1CCCCC1` (stereo not given), the inhibition was 63.5% (active). Consider `COc1ccc(C(=O)Nc2ccccc2C(=O)N/N=C/c2ccc(O)c(OC)c2)cc1`, for which the inhibition is 98.3% (active). The same measure for `COc1ccc(CS(=O)/C(Cl)=C(/Cl)C(=O)Nc2ccc(OC)nc2)cc1` (stereo not given): -9.55%; for `CC(C)c1ccc(NC(=S)NC2CC3C=CC2C3)cc1` (stereo not given): 36.4%; for `CCOc1cc(NC(=O)c2ccccc2C(=O)O)c(OCC)cc1NC(=O)c1ccccc1F`: 66.5% (active). Consider `O=C1C=C(c2cccc(Cl)c2O)C[C@@H](c2ccc(F)cc2)C1`, for which the inhibition is 51.5% (active). `O=C(N/N=C/C=C/c1ccco1)c1cccs1`: the inhibition is 68.9% (active). Take `Cc1cc(C(=O)N/N=C\C(Br)=C\c2ccccc2)c(C)o1`: the inhibition is 50.8% (active). In the case of `c1ccc(-c2nc(NCc3ccco3)c3ccccc3n2)cc1`, the inhibition was 64.7% (active). Take `O=C1C(=O)N(CC2COc3ccccc3O2)c2ccccc21` (stereo not given): the inhibition was 46.6% (active).

`Cc1[nH][nH]c(=O)c1C(c1ccc(-c2ccc(Cl)cc2)o1)c1c(C)[nH][nH]c1=O`: the inhibition was 62.4% (active). Turning to `Cc1nc2sc(C(=O)c3ccccc3)c(N)c2c2c1CCCC2`, the inhibition was 54.4% (active). `Cc1nn(-c2ccccc2)c(Cl)c1/C=C/C(=O)c1ccc(O)cc1`: the inhibition was 43.2% (active).

For the origin of these results see PubChem BioAssay AID463218 (Sanford-Burnham Center for Chemical Genomics, 2010).
